For seven compounds, Potency results are on record in PubChem BioAssay (Tox21).

The nature of experiment [1]: Nuclear factor erythroid 2-related factor 2/antioxidant responsive element (Nrf2/ARE) small molecule agonists: qHTS cell viability counter screen in human keratinocytes (AID 1919968; active = well fitted curve in the direction sought with a large enough effect in the repeat runs; an effect the other way counts as inactive or inconclusive; note: nearly all actives have a fitted effect of over 55% in size). The essentials: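 Measured as CellTiter-Fluor fluorescence, this readout tracks cytotoxicity in the same wells as the ARE-luciferase screen. HaCaT reporter cells (1,500/well) received compounds after a 5 h pre-incubation and were exposed for 23 h.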

A short description of experiment [2]: Nuclear factor erythroid 2-related factor 2/antioxidant responsive element (Nrf2/ARE) small molecule agonists: luciferase reporter gene qHTS assay in human keratinocytes (AID 1919969). Note: nearly all actives have a fitted effect of over 35% in size. Note: potency is the fitted concentration of half-maximal effect. Background: Reporter assays use an easily measured gene product as a stand-in for the process of interest.
The nature of experiment [3]: G protein-coupled receptor (GPCR) small molecule agonists, calcium flux assay: HEK293 wild type cell line counter screen (AID 1920065). The essentials:
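Readout: fluorescence at 480 nm excitation/540 nm emission, sampled at 1 s intervals for 3 min. Cells had been cultured 18 h, then dye-loaded 1 h at 37 C before compound or ATP addition.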
On the technique in general: Calcium flux is commonly read through the fluorescence of an indicator in the cells.

The nature of experiment [4]: p53 small molecule agonists, cell-based qHTS assay with human liver microsomes (AID 1963577).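 Note: p53 response element beta-lactamase reporter cells with liver microsomes plus NADPH.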 The essentials: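 Steps: plate p53RE-bla cells, incubate 5 h at 37 C; add compound in DMSO; add microsomes (0.5 mg/mL final) and NADPH (0.5 mg/mL final); incubate 16 h at 37 C; add LiveBLAzer, 2 h RT; read fluorescence.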
A general note: In qHTS, concentration-response curves come from the screen itself.

Experiment [5] is described as follows: p53 small molecule agonists, cell-based qHTS assay with rat liver microsomes (AID 1963578). Summed up: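 Metabolic activation is supplied by rat liver microsomes with NADPH (each 0.5 mg/mL final). p53RE-bla cells incubate with compound 16 h at 37 C; reporter activity is measured by LiveBLAzer fluorescence.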
Experiment [6] can be described thus: p53 small molecule agonists, cell-based qHTS assay with human liver microsomes: qHTS cell viability counter screen (AID 1963579). Note: nearly all actives have a fitted effect of over 45% in size. Summed up: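 After the 460/530 nm beta-lactamase read, CellTiter-Glo was added to the same wells and luminescence measured after 30 min at room temperature, giving viability of p53RE-bla cells treated 16 h with compounds plus microsomes and NADPH.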

The nature of experiment [7]: p53 small molecule agonists, cell-based qHTS assay with rat liver microsomes: qHTS cell viability counter screen (AID 1963580). Note: nearly all actives have a fitted effect of over 45% in size. Summed up: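 Intracellular ATP, by CellTiter-Glo luminescence, defines viability. HCT-116 p53RE-bla cells, 4,000 per well, were compound-treated in the presence of rat liver microsomes and NADPH for 16 h at 37 C.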
Experiment [8] in a line: p53 small molecule agonists, cell-based qHTS assay: qHTS cell viability counter screen (AID 1963581). Note: nearly all actives have a fitted effect of over 45% in size. The essentials:
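In the same plates used for the p53 bla reporter, HCT-116 cells given compounds for 16 h at 37 C received CellTiter-Glo; luminescence was recorded 30 min later at room temperature.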

A short description of experiment [9]: p53 small molecule agonists, cell-based qHTS assay (AID 1963582; active = well fitted activation curve with a large enough effect in the signal ratio in the repeat runs, not every such curve was filed as active; the % refers to the signal ratio). The essentials:
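Compounds are pin-transferred in DMSO onto p53RE-bla cells and incubated 16 h at 37 C. The B/G FRET beta-lactamase substrate is then applied for 2 h at RT and fluorescence recorded.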

The target in experiment [10] is 5-hydroxytryptamine receptor 2A (Homo sapiens) (UniProt P28223). Description: 5-hydroxytryptamine receptor 2A (HTR2A) small molecule agonists, cell-based qHTS assay (AID 1963587). Note: nearly all actives have a fitted effect of over 30% in size. The essentials: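 Kinetic calcium-flux fluorescence (2 min, 1 sec intervals) after compound addition in agonist mode. HTR2A-CHO cells were cultured 18 h, then dye-loaded 1 h at 37 C.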
Experiment [11] addresses Muscarinic acetylcholine receptor M1 (Homo sapiens) (UniProt P11229). Briefly: Cholinergic receptor muscarinic 1 (CHRM1) small molecule antagonists, cell-based qHTS assay (AID 1963588). Note: nearly all actives have a fitted effect of over 40% in size. Summed up: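 CHRM1-CHO calcium-flux assay, antagonist mode. Cells were seeded 18 h, dye-loaded 1 h at 37 C and given compound for 5 min at RT, then acetylcholine was added at 50nM. FDSS fluorescence was read 3 min; 15 concentrations, three runs.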

For experiment [12] the target is unchanged. Briefly: Cholinergic receptor muscarinic 1 (CHRM1) small molecule agonists, cell-based qHTS assay (AID 1963589). Note: nearly all actives have a fitted effect of over 35% in size. Summed up: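 Each compound was tested at 15 concentrations across three independent runs on dye-loaded CHO cells stably expressing human CHRM1, reading intracellular calcium fluorescence kinetically at 1 sec intervals.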
Experiment [13] is described as follows: cAMP Responsive Elements (CRE) small molecule agonists, cell-based qHTS assay (AID 1963590). Summed up: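 Cell line: CRE-bla HEK 293T; medium DMEM/10% dialyzed FBS/0.1 mM NEAA/1 mM pyruvate/25 mM HEPES; 3 h compound exposure; beta-lactamase FRET readout after 2 h substrate loading at RT.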
Experiment [14] in a line: cAMP Responsive Elements (CRE) small molecule antagonists, cell-based qHTS assay (AID 1963591; active = well fitted inhibition curve with a large enough effect in the signal ratio in the repeat runs, not every such curve was filed as active; the % refers to the signal ratio). The essentials: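 Inhibition of NKH477-driven (0.25 uM final) CRE-beta-lactamase signal in HEK293T cells, 3 h compound exposure at 37 °C, detected by FRET substrate fluorescence.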
For experiment [15], the target named is Beta-2 adrenergic receptor (Homo sapiens) (UniProt P07550). Briefly: Adrenergic beta2 receptor (ADRB2) small molecule antagonists, cell-based qHTS assay (AID 1963592). Note: nearly all actives have a fitted effect of over 50% in size. Note: potency is the fitted concentration of half-maximal effect. Summed up: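 Cells (CHO, stable ADRB2 overexpression) incubated 18-20hr at 37C; compounds added from DMSO; agonist mix (1nM isoproterenol, 100uM IBMX, 25uM Ro-20-1724) added; 0.5hr RT; d2-cAMP and anti-cAMP-cryptate added; 1hr RT; 665/615 nm read.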

Experiment [16] addresses D(2) dopamine receptor (Homo sapiens) (UniProt P14416). Briefly: Dopamine D2 receptor (DRD2) small molecule agonists, cell-based qHTS assay (AID 1963594). Note: nearly all actives have a fitted effect of over 35% in size. The essentials: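 cAMP accumulation in DRD2-HEK293 cells measured by HTRF after 1 h detection; compounds added 10 min before NKH477 (200nM […]) forskolin-analogue stimulation, 30 min at room temperature, with Ro20-1724 present at 0.1 mM final.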

For experiment [17] the target is unchanged. Description: Dopamine D2 receptor (DRD2) small molecule antagonists, cell-based qHTS assay (AID 1963595; active = well fitted inhibition curve with a large enough effect in the signal ratio in the repeat runs, with a control signal flat; the % refers to the signal ratio). The essentials:
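HTRF cAMP read-out at 665 and 620 nm emission (340 nm excitation). Antagonist mode: compounds were tested against 12 nM quinpirole in DRD2-HEK293 cells, with 200 nM NKH477 raising cAMP and 0.1 mM Ro20-1724 blocking its breakdown.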

In experiment [18] the target is KiSS-1 receptor (Homo sapiens) (UniProt Q969F8). Description: Human kisspeptin (KISS1R) small molecule agonists, calcium flux assay in KISS1R-HEK293 cells (AID 1920064; active = well fitted curve in the direction sought with a large enough effect in the repeat runs; an effect the other way counts as inactive or inconclusive). The essentials: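 Measures KISS1R agonism through calcium-sensitive dye fluorescence in stably transfected HEK293 cells, read for 3 min after pin-tool compound delivery; 15-point titrations in triplicate.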

The target in experiment [19] is 5-hydroxytryptamine receptor 2A (Homo sapiens) (UniProt P28223). Description: 5-hydroxytryptamine receptor 2A (HTR2A) small molecule antagonists, cell-based qHTS assay (AID 1963586). Note: nearly all actives have a fitted effect of over 45% in size. Summed up:
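Antagonist-mode intracellular calcium assay: DOI (4 nM) added after 5 min compound pre-incubation at room temperature to dye-loaded HTR2A-CHO cells. Fluorescence followed for 3 min, sampled every second.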

Experiment [20] concerns the target Beta-2 adrenergic receptor (Homo sapiens) (UniProt P07550). Description: Adrenergic beta2 receptor (ADRB2) small molecule agonists, cell-based qHTS assay (AID 1963593).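 Note: CHO cells stably overexpressing human ADRB2.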 Summed up:
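CHO cells stably over-expressing ADRB2 were plated overnight at 37C, then dosed with compounds plus a stimulation mix containing 100uM IBMX and 25uM Ro-20-1724 for 0.5hr at room temperature. cAMP was measured by HTRF competition, 1hr.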

“And” between values parts separate entries of the source, which are not always exact repeats. Equal entries are not always repeated. Inconclusive results are not listed. Where a structure was tested more than once in an assay, its records may differ in their call. The source made the active and inactive calls. Unless noted, calls come from the whole dose curve.

KiSS-1 receptor (Homo sapiens), sequence (Q969F8 whole entry, looked up): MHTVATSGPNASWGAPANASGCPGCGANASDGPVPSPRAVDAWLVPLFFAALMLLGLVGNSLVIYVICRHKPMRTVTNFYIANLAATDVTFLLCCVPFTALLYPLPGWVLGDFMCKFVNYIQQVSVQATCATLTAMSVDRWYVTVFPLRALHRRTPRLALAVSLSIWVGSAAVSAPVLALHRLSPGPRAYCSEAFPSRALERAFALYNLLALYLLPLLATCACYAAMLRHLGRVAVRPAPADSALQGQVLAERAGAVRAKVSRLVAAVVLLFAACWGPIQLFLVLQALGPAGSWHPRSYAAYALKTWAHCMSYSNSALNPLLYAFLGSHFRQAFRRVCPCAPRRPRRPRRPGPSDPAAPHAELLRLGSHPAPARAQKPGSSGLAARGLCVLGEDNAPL
5-hydroxytryptamine receptor 2A (Homo sapiens), sequence (P28223 whole entry, looked up): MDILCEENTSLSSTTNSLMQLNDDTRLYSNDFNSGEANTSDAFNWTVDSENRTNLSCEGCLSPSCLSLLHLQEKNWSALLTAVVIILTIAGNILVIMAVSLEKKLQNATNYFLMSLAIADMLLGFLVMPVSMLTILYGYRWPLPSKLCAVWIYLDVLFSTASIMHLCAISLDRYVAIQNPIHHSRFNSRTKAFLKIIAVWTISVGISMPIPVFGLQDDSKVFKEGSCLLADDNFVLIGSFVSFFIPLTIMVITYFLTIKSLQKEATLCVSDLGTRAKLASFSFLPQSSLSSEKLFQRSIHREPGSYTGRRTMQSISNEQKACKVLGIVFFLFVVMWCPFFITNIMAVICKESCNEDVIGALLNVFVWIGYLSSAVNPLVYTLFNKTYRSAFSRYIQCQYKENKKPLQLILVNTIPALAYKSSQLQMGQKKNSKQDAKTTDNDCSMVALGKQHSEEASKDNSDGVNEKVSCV
Muscarinic acetylcholine receptor M1 (Homo sapiens), sequence (P11229 whole entry, looked up): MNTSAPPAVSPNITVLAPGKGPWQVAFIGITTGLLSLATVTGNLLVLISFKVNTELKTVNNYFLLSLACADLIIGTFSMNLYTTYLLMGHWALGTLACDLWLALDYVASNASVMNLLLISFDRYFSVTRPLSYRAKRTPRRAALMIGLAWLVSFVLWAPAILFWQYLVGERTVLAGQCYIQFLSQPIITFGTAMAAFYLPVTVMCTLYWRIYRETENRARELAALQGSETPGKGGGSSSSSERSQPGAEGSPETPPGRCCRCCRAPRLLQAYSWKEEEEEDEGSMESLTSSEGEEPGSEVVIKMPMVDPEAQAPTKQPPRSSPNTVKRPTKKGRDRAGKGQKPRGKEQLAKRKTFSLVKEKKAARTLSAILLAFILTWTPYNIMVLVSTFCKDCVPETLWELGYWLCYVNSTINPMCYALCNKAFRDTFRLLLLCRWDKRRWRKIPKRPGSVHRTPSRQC
D(2) dopamine receptor (Homo sapiens), sequence (P14416 whole entry, looked up): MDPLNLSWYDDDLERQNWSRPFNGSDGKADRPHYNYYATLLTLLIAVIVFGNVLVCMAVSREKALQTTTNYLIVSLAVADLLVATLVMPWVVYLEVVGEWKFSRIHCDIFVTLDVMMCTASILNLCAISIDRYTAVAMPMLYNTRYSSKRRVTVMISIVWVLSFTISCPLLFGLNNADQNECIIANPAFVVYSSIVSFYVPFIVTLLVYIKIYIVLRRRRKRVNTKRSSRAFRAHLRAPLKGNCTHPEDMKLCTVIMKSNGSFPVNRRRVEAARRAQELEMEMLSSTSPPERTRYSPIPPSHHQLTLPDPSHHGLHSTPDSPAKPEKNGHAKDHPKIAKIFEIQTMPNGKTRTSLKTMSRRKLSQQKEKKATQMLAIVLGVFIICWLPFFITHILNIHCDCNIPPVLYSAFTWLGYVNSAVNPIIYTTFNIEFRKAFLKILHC
Beta-2 adrenergic receptor (Homo sapiens), sequence (P07550 whole entry, looked up): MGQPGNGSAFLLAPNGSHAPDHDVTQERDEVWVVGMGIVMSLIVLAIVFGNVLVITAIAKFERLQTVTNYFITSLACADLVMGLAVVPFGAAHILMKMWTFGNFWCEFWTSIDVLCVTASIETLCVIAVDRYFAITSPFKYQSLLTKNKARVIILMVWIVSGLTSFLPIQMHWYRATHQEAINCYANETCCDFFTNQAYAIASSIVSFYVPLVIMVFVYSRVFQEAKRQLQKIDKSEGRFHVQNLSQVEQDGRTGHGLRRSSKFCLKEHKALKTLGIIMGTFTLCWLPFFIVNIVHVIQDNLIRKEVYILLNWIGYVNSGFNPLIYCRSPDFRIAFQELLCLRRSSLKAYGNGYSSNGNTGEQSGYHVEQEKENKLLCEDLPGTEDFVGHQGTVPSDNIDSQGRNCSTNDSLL

For the compound `Cc1ccc2c(C)cccc2c1`, the Potency entry in experiment [1], in [2], in experiment [3], in experiment [4], in experiment [5] and in [6] was “inactive” each time. Further, the Potency entry in experiment [7], in experiment [8], in experiment [9], in experiment [10], in experiment [11] and in experiment [12] was “inactive” in each case. For the same compound, the Potency entry in [13], in experiment [14], in experiment [15], in [16] and in experiment [17] was “inactive” in each case.

Regarding `CC(C)NC(C)C`, the Potency result in experiment [1], in experiment [2], in experiment [18], in [3], in experiment [4] and in experiment [5] was “inactive” each time. The Potency entry in [6], in [7], in experiment [8], in experiment [9], in experiment [19] and in experiment [10] was “inactive” throughout. The Potency entry in experiment [11], in experiment [12], in experiment [13], in [14], in experiment [15] and in experiment [20] was “inactive” each time. Also, the Potency result in [16] and in experiment [17] was “inactive” throughout.

Consider `C=CCO`, for which the Potency entry in experiment [1], in experiment [2], in [18], in experiment [3], in experiment [4] and in experiment [5] was “inactive” throughout. The Potency result in experiment [6], in experiment [7], in [8], in experiment [9], in [13] and in experiment [14] was “inactive” throughout. The Potency entry in experiment [20], in [16] and in [17] was “inactive” throughout. Further, the Potency entry in [15] was “inactive and 61.1 µM (active)”.

As to `COC(=O)c1ccc(CBr)cc1`, the Potency entry in experiment [1], in experiment [18], in experiment [3], in experiment [4], in experiment [5] and in [6] was “inactive” each time. The Potency result in experiment [7], in experiment [8], in [9], in [19], in [10] and in [12] was “inactive” throughout. Further, the Potency entry in experiment [13], in experiment [14], in experiment [15], in [20] and in experiment [17] was “inactive” throughout. Further, the Potency in experiment [2] is 6.19 µM (active).

On to `O=C=NC1CCCCC1`, for which the Potency entry in experiment [1], in experiment [2], in experiment [18], in experiment [3], in experiment [4] and in [5] was “inactive” throughout. In addition, the Potency result in [6], in experiment [7], in experiment [8], in experiment [9], in experiment [19] and in experiment [10] was “inactive” in each case. The Potency result in [12], in [13], in [14], in [15], in experiment [16] and in experiment [17] was “inactive” throughout.

Consider `OC(Cc1ccccc1Cl)(Cn1cncn1)C1(Cl)CC1` (stereo not drawn), for which the Potency entry in experiment [1], in experiment [2], in [18], in [3], in experiment [4] and in experiment [5] was “inactive” in each case. The Potency result in [6], in experiment [7], in [8], in experiment [9], in [19] and in experiment [10] was “inactive” in each case. The Potency result in experiment [11], in [12], in [13], in experiment [14], in experiment [15] and in experiment [16] was “inactive” in each case. Besides, in [17], the Potency entry is “inactive”.

As for `COc1ccc(C(O)(c2cncnc2)C2CC2)cc1` (stereo not drawn), the Potency entry in experiment [1], in experiment [2], in [18], in experiment [3], in experiment [4] and in [5] was “inactive” each time. In addition, the Potency result in [6], in experiment [7], in [8], in [9], in [19] and in experiment [10] was “inactive” each time. Moreover, the Potency entry in experiment [11], in experiment [12], in [13], in experiment [14], in [15] and in [20] was “inactive” throughout. The Potency result in experiment [16] and in experiment [17] was “inactive” in each case.
